The results in this text go back to PubChem BioAssay (NCI).

The structures appear in SMILES notation. The panel holds about 83,000 compounds, 20% with a hit somewhere; the sample as a whole holds those more often.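 Each cell line was grown in a 96-well plate and treated with one concentration of compound for 48 hours. Values below 10 were considered active.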 Unmarked numbers belong to inactive results. Active and inactive are the calls of the source.

Experiment in all cases: NCI-60 one-dose screen, 48 h (100 = growth as untreated, 0 = no growth, -100 = all killed)
Details in all cases: 10 µM

Test [1] concerns NCI-H23 lung.
The test system of test [2] is NCI-H226 lung.
Test [3] relates to NCI-H322M lung.
Test [4] relates to NCI-H460 lung.
The test system of test [5] is HOP-92 NSCLC.
Test [6] has as its system NCI-H522 lung.
The subject of test [7] is A549/ATCC NSCLC.
Test [8] concerns 786-0 renal.
The test system of test [9] is COLO 205 colon.

For `COCCOC(=O)NC(=O)Nc1ccc(/C(=N/O)c2ccc(Cl)cc2)cc1`, the growth in test [1] is 29.2%; in test [2], 33.3%; in [3] it was 30.5%; in test [4], 7.81% (active); in [5], 44.6%; in test [6] it was -38.3% (active). Further, the growth in test [7] is 15.4%; in test [8], 22.3%; in test [9], -42.6% (active).

Take `O=C(N/N=c1/ccoc2cccnc12)N1CCN(c2ncccn2)CC1`: the growth was 26.4% in test [1]; 37.6% in [2]; 39.1% in test [3]; 15.2% in [4]; 64.2% in test [5]; 9.96% (active) in [6]. For the same molecule, the results for the growth in test [7], in test [8] and in test [9] were 17.6%, 40.4% and 4.3% (active), respectively.

On to `CCCCC(=O)N(c1ccc(Nc2c3ccccc3nc3cc([N+](=O)[O-])ccc23)cc1)S(C)(=O)=O`, for which the growth is 81.8% in test [1]; 71.3% in [2]; 82.1% in test [3]; 14% in test [4]; 39.2% in test [5]; 50.7% in test [6]. Further, the growth in [7] was 34%; in [8] it was 74.3%; in test [9] it was 88.1%.

Consider `CCCCCCCC/C=C/CCCCCCCCC1=NCCN1CCO`, for which the growth is 76.5% in [1]; 86.9% in test [2]; 55.5% in test [3]; -34% (active) in test [4]; -5.31% (active) in test [5]; 76.7% in test [6]. Further, the results for the growth in test [7], in test [8] and in test [9] were 77.5%, 75% and 70.7%, respectively.

`COc1cc(OC)cc(-c2ccc(-c3ccc(C(=N)N)cn3)o2)c1`: the growth in [1] was 61.6%; in [2] it was 60.7%; in test [3] it was 2.03% (active); in test [4] it was -76.6% (active); in test [5], -21.8% (active); in test [6] it was -50.7% (active). For the same molecule, the growth in test [7] was 4.73% (active); in test [8] it was -40.2% (active); in test [9] it was -56.9% (active).

Turning to `CC(C)c1[nH]nc2c(NCc3ccc(-c4ccccn4)cc3)nc(SCCN)nc12`, the growth is -34.8% (active) in test [1]; -0.633% (active) in [2]; 10.3% in [3]; 3.31% (active) in [4]; -11.1% (active) in test [5]; -54.8% (active) in test [6]. The growth in [7] was 6.81% (active); in test [8], 6.26% (active); in test [9], -48.2% (active).

Consider `CCc1ccc(Nc2cc(C)nc3nc(C)nn23)cc1`, for which the growth in test [1] was 3.75% (active); in test [2], 62.1%; in test [3], 61.7%; in test [4] it was -43.3% (active); in test [5], -3% (active); in [6], -14.6% (active). Also, the results for the growth in test [7], in [8] and in test [9] were -17.6% (active), 34.8% and -96.4% (active), respectively.

Turning to `NC(=O)C12C(=O)NC(=O)C1(C(=O)O)C21CCCC1` (stereo unspecified), the growth in test [1] was 109%; in [2] it was 110%; in test [3], 104%; in [4], 117%; in test [5], 102%; in [6], 111%. In addition, the growth is 99% in test [7], 101% in test [8] and 115% in test [9].

As to `CCN1CCN(c2nc(NNC(=O)c3cccc(OC)c3)nc(N3CCN(C(c4ccccc4)c4ccccc4)CC3)n2)CC1`, the growth in [1] is 78.5%; in test [2] it was 94.5%; in [3], 89.7%; in test [4], -9.84% (active); in test [5] it was 42.8%; in [6], 97%. The growth is 65.3% in [7] and 72.8% in test [8].

Take `COc1ccc(-c2cn[nH]c2-c2cc(OC)c(OC)c(OC)c2)cc1`: the growth in test [1] is 27.8%; in [2], 56.7%; in test [3] it was 26.4%; in [4] it was 3.25% (active); in test [5], -5.63% (active); in test [7] it was 21.2%. Moreover, the growth is -4.65% (active) in test [8] and -68% (active) in test [9].

On to `COc1cccc(-c2nnc(COc3ccc(-c4nc5ccc(C)cc5[nH]4)cc3OC)o2)c1`, for which the growth was 88% in test [1]; 84.6% in test [2]; 98% in [3]; 36.7% in test [4]; 61.8% in test [7]; 81.5% in test [8]. The growth in [9] is 72.6%.

For the molecule `CCOC(=O)Cn1nnc(-c2ccc(OCc3ccccc3F)cc2)n1`, the growth was 89% in test [1]; 103% in test [2]; 98.7% in test [3]; 102% in test [4]; 52.3% in test [6]; 90.8% in [7]. Moreover, the growth in test [8] is 97.2%; in test [9], 103%.

As to `CCCCCCCCCCCCCC[n+]1ccccc1`, the growth in test [1] is -11.7% (active); in test [2], -19% (active); in test [3], 16.9%; in test [4], -44.8% (active); in [5], -50.8% (active); in test [6], -66.9% (active). Moreover, the growth in test [7] is -55.8% (active); in [8], -53.5% (active); in test [9], -93% (active).

As for `O=NN(CCCl)C(=O)Nc1ccc(NC(=O)N(CCCl)N=O)cc1`, the growth in [1] is 107%; in test [2] it was 96.5%; in [3] it was 112%; in [4], 88.7%; in [5], 84.8%; in [6] it was 114%. The growth is 82.8% in test [7], 61.3% in test [8] and 105% in [9].
